ADAM10 inh: inhibits human ADAM10. recombinant ADAM10, EDANS/DABCYL FRET peptide cleavage, 3 h. inhibition, % at 7 µM. 370,000 tested, 0.62% active. AID 720582;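 active = inhibition above a per-campaign cutoff equal to the mean of compounds falling between control-based bounds plus 3 SD, cut at about 20% in these data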
PLC-gamma1 inh: inhibitors of human phospholipase C gamma1; purified PLC-gamma1, fluorogenic substrate, fluorescence; inhibition, % at 12.2 µM; 370,000 tested, 0.84% active; in the data active = inhibition above about 9.5%
ADAM17 inh: inhibits human ADAM17; 370,000 tested, 0.83% active; inhibition, % at 6.95 µM; AID 720648; recombinant ADAM17, EDANS/DABCYL FRET peptide cleavage;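 active = inhibition above the mean of compounds lying between control limits plus 3 SD, set per campaign, cut at about 8.5% in these data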
HGIII-sPLA2 inh: Inhibits HGIII-sPLA2 liposome hydrolysis, primary screen | Q9NZ20 | QFRET BODIPY PC-A2 liposome hydrolysis, fluorescence | inhibition, % at 12.2 µM | 370,000 tested, 0.56% active | AID 743126;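 active = inhibition above mean plus 3 SD of compounds lying within the high and low control bounds, cut at about 19% in these data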
PLCb3 inh: inhibitors of human phospholipase C beta3; Purified PLC-beta3, fluorogenic substrate, fluorescence; inhibition, % at 12.2 µM; 370,000 tested, 0.18% active; AID 720704; in the data active = inhibition above about 11%
proKLK7 act: activators of human kallikrein-7 zymogen; P49862; purified proKLK7, EDANS-DABCYL substrate fluorescence; 100% is mature enzyme control, 0% vehicle; activation, % at 7 µM; 370,000 tested, 0.9% active; AID 652039;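 active = activation above the mean of all tested compounds plus 3 SD, computed per campaign excluding outliers beyond control limits, cut at about 13% in these data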
Target sequence (P49862 whole entry, looked up): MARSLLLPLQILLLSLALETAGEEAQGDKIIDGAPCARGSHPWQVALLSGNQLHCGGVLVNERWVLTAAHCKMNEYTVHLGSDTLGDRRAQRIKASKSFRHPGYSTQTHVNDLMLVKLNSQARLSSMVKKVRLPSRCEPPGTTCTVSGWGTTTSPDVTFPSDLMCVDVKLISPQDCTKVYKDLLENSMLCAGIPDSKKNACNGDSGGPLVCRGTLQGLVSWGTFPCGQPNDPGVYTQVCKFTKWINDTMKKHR
sPLA2 confirm: human GIII-sPLA2 inhibition, confirmation; recombinant hGIII-sPLA2, BODIPY PC-A2 QFRET fluorescence; shares compounds with HGIII-sPLA2 inh; 2,000 tested, 34% active; inhibition, % at 12.2 µM;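 active = mean inhibition across triplicates above the hit cutoff set in the earlier primary screen, cut at about 19% in these data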
535nm interf: 535nm fluorescence interference, HGIII-sPLA2 counter-screen | BODIPY FL product fluorescence interference, QFRET | inhibition, % at 12.2 µM | 2,000 tested, 8.5% active | shares compounds with HGIII-sPLA2 inh;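 active = average inhibition above the solvent-only control mean plus 3 SD, cut at about 6% in these data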
BODIPY interf DR: interferes with 535nm fluorescence in dose response counter-screen; AID 743455; shares compounds with HGIII-sPLA2 inh; 240 tested, under 10 active; IC50, µM; BODIPY FL product fluorescence interference, cell-free;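 active = IC50 at or below 10 µM; inactive = IC50 above 10 µM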
Each line names hits and unclear results; the compound was inactive in the other large screens (follow-up assays come after a bar, where shown). Sampled rows, rich in hits. Any-hit rate of the full collection: about 3.4%.

CC(=O)CC(=O)O[C@@H]1C=C[C@H](NC(=O)OC(C)(C)C)C1	none
Cc1nn(Cc2ccc(C(=O)N3CCN(C(=O)c4ccco4)CC3)o2)c(C)c1[N+](=O)[O-]	none
CCNC(=O)c1cc2c(c(-c3cccc(-c4cncnc4)c3)n1)[C@@H](CCO)N(C(C)=O)C2	HGIII-sPLA2 inh 21.2 | sPLA2 confirm inactive | 535nm interf inactive
C=CC[n+]1c(-c2ccccc2)csc1NC(C)(C)C	HGIII-sPLA2 inh 19.5 | sPLA2 confirm 21.2 | 535nm interf inactive
CCCC(=O)NC(c1ccc(C(C)C)cc1)c1ccc2cccnc2c1O (centres undefined)	HGIII-sPLA2 inh 19.7 | sPLA2 confirm inactive | 535nm interf inactive
CCOC(=O)CSc1nc(C)c(C(C)=O)cc1C(N)=O	none
CC(C)(C)NC(=O)C(c1cccnc1)N(C(=O)c1cccs1)c1ccc(C(C)(C)C)cc1 (centres undefined)	none (no result: proKLK7 act)
CCc1c(C)sc(NC(=O)c2cccs2)c1C#N	HGIII-sPLA2 inh 20 | sPLA2 confirm 25 | 535nm interf inactive
O=C(Oc1ccc2c(-c3ccccc3)cc(=O)oc2c1)c1cccs1	none
FC(F)Sc1nc2ccccc2[nH]1	HGIII-sPLA2 inh 25.0 | sPLA2 confirm inactive | 535nm interf inactive
Fc1cccc(Cl)c1CN1CCN(c2ncc(Cc3ccccc3)cn2)CC1	none
C=CCn1c(=S)[nH]c2nc3c(cc2c1=O)CCCC3	HGIII-sPLA2 inh 23.3 | sPLA2 confirm inactive | 535nm interf inactive
COc1ccc2c(c1)C1NC(=S)N[C@@](C)(O2)C1C(=O)Nc1ccccc1 (some centres undefined)	HGIII-sPLA2 inh 21 | sPLA2 confirm 24 | 535nm interf inactive
C=CCCC(=O)N1C[C@H]2CON(C)[C@H]2C[C@H]1c1cccc(Br)c1	none
O=C(NCc1ccccc1)[C@@H]1CCCN1C(=O)[C@H]1CCCN1C(=O)c1ccc(F)cc1	none
C=CCNC(=O)NC(=O)CSc1nnc(C(F)(F)F)n1C	none
CCC(C)[C@@H](C(=O)NCC1CCC(C(=O)O)CC1)n1nnc2ccccc2c1=O (some centres undefined)	HGIII-sPLA2 inh 19.7 | sPLA2 confirm inactive | 535nm interf inactive
O=C(CSc1nc2ccccc2nc1N1CCCC1)N1CCN(C(c2ccccc2)c2ccccc2)CC1	none
N#C/C(C(N)=O)=c1/ccc2c(c1)N1C3=C(CCCC3)CC3CCCCC31N=2 (centres undefined)	HGIII-sPLA2 inh 26.4 | sPLA2 confirm 44.8 | 535nm interf inactive | BODIPY interf DR inactive
CCCNC(=O)C(Cc1ccccc1C)NC(=O)c1ccc(C(F)(F)F)cc1 (centres undefined)	none
O=C(Nc1ccccc1)Nc1ccc(Nc2ccccc2)cc1	HGIII-sPLA2 inh 24.7 | sPLA2 confirm inactive | 535nm interf inactive
Cc1cc(C(=O)Nc2nc(-c3ccccn3)cs2)ccc1[N+](=O)[O-]	HGIII-sPLA2 inh 26.3 | sPLA2 confirm 28.2 | 535nm interf inactive | BODIPY interf DR inactive
Cc1ccc(CNC(=O)CSc2nc3[nH]ncc3c(=O)[nH]2)cc1	HGIII-sPLA2 inh 19 | sPLA2 confirm inactive | 535nm interf inactive
CN1/C(=C/C(=S)NC(=O)C2(C)CC2(Cl)Cl)C(C)(C)c2ccccc21 (centres undefined)	HGIII-sPLA2 inh 27 | sPLA2 confirm inactive | 535nm interf inactive
CCCC(=O)Nc1c(-c2ccccc2)c(=O)c(C)nn1-c1ccccc1	HGIII-sPLA2 inh 20 | sPLA2 confirm inactive | 535nm interf inactive
Cc1ccccc1NC(=O)CCS(=O)(=O)c1ccccc1	none
Nn1c(COc2cccc(Br)c2)nnc1SCC(=O)NCC1CCCO1 (centres undefined)	none
COc1ccc2ccccc2c1/C=N/NC(=O)c1nnn(-c2nonc2N)c1CN(C)C	none
Cc1ccc(S(=O)(=O)NCc2ccccc2)cc1C(=O)N1CCN(S(=O)(=O)c2ccccc2F)CC1	none
CC(=O)C1=C(O)C(=O)N(C)C1c1ccccc1[N+](=O)[O-] (centres undefined)	HGIII-sPLA2 inh 24.9 | sPLA2 confirm inactive | 535nm interf inactive
